Screening results from PubChem.
The full list was thinned out, with hits kept by preference.
ER stress surv: ER stress cell death inhibition | CSM14.1 thapsigargin ER stress survival, ATP luminescence | relative survival (cellular ATP), % at 15 µg/mL (by protocol) | 0.33% of 48,000 active;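 active means survival measured by cellular ATP above 50% at 15 µg/ml in the first screen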;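 further: cell death triggered by about 15 µM thapsigargin; ATP read 24 h after thapsigargin was added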
Each line names hits and unclear results; the compound was inactive in the other large screens.

O=C(Nc1cccc2ccccc12)c1ccc(CN2CCc3ccccc3C2)cc1	none
O=C1CC(c2ccccc2)CC2=C1C(c1ccc(OCc3ccccc3)cc1)Nc1ccccc1N2 (stereo not drawn)	none
O=C(c1cccs1)N1CCN(Cc2ccc(Cl)cc2)CC1	none
CC1(c2ccccc2)CC(C)(C)N(C(N)=O)c2ccccc21 (stereo not drawn)	none
CCOc1ccc2c(C)c(Cl)c(=O)oc2c1	none
CCOc1ccc(C2Nc3ccccc3NC3=C2C(=O)CC(c2ccc(OC)cc2)C3)cc1 (stereo not drawn)	none
COC(=O)c1cc(C(=O)Nc2ccc(F)cc2)cc([N+](=O)[O-])c1	none
CSc1nc(NC(N)=O)c2c3c(sc2n1)CC(C(C)(C)C)CC3 (stereo not drawn)	ER stress surv 58
CC(C)(C)C1CCc2c(sc3ncn(N)c(=N)c23)C1 (stereo not drawn)	none
CCC(C)c1ccc(OCCOc2ccc(/C=C3/SC(=S)N(C)C3=O)cc2OC)cc1 (stereo not drawn)	ER stress surv 88.8
CCOc1ccc(Nc2nc(-c3ccccn3)cs2)cc1	none
CSc1ccc(C=NN2CCN(Cc3ccccc3Cl)CC2)cc1	none
COc1ccc(CN2CCN(C(=O)c3cccc(F)c3)CC2)cc1OCc1ccccc1	none
COC(=O)C(C(c1ccccc1)c1cc2ccccc2[nH]1)[N+](=O)[O-] (stereo not drawn)	none
C=CCn1c(SCC(=O)N2c3ccccc3C(C)(c3ccccc3)CC2(C)C)nnc1-c1ccncc1 (stereo not drawn)	ER stress surv 76
CC(C)(C)c1ccc(/C=C2\SC(N3CCOCC3)=NC2=O)cc1	none
CC1=NN(c2cccc(F)c2)C(=O)/C1=C\c1ccc(N(C)C)cc1	none
CCOc1ccc(C2Nc3ccccc3NC3=C2C(=O)CC(c2ccccc2)C3)cc1 (stereo not drawn)	ER stress surv 100
COc1ccc(C2CC(=O)C3=C(C2)Nc2ccccc2NC3c2ccccc2C)cc1OC (stereo not drawn)	none
Cc1ccccc1C(=O)NNC(=O)c1ccco1	none
COc1ccc(C2CC(=O)C3=C(C2)Nc2ccccc2NC3c2ccc([N+](=O)[O-])cc2)cc1OC (stereo not drawn)	none
COc1ccc(C2Nc3ccccc3NC3=C2C(=O)CC(C)(C)C3)cc1OCc1ccccc1 (stereo not drawn)	none
COc1ccc(C(=O)N2CCN(Cc3ccccc3)CC2)cc1[N+](=O)[O-]	none
COC(=O)CCC(=O)Nc1ccc(C)cc1C	none
Clc1cccc(Cl)c1OCCCN1CCOCC1	none
COc1ccccc1C1Nc2ccccc2NC2=C1C(=O)CC(c1ccccc1)C2 (stereo not drawn)	none
CCOc1cc(/C=C2/SC(=S)N(C)C2=O)ccc1OCCOc1ccccc1C	none
COc1cccc(CN2CCN(C(=O)c3ccc(-c4ccccc4)cc3)CC2)c1OC	ER stress surv 113
Cc1nn(-c2ccc(C(F)(F)F)cn2)c(C)c1Oc1ccccc1O	none
COc1ccc(C2CC(=O)C3=C(C2)Nc2ccccc2NC3c2ccccc2Br)cc1 (stereo not drawn)	none
Cc1ccc(C2Nc3ccccc3NC3=C2C(=O)CC(c2ccccc2)C3)cc1 (stereo not drawn)	none
CN(C)c1ccc(/C=C(/c2ccccc2)c2nc3ccccc3[nH]2)cc1	none
COc1ccc(C2CC(=O)C3=C(C2)Nc2ccccc2NC3c2ccccc2C(F)(F)F)cc1OC (stereo not drawn)	ER stress surv 124.1
O=C1CC(N2CCN(C(c3ccccc3)c3ccccc3)CC2)C(=O)N1c1ccc(F)cc1 (stereo not drawn)	none
COc1ccc(C2CC(=O)C3=C(C2)Nc2ccccc2NC3c2ccccc2)cc1 (stereo not drawn)	none
CC1=C(C(=O)OCC(C)C)C(c2cc([N+](=O)[O-])ccc2Cl)C2=C(CCCC2=O)N1 (stereo not drawn)	none
COc1cc2c(cc1OC)C(CC(=O)Nc1ccc(C)cc1C)=NC(C)(C)C2	ER stress surv 53.0
COc1cccc(CN2CCN(C(=O)c3ccccc3)CC2)c1OC	none
COC(=O)C1=C(C)NC2=C(C(=O)CC(C)(C)C2)C1c1ccccc1 (stereo not drawn)	none
COc1ccc(CN2CCN(C(=O)c3ccc(F)cc3)CC2)cc1OCc1ccccc1	ER stress surv 53
COC(=O)c1cc(NC(=O)c2ccc(-c3cccc(Cl)c3C)o2)cc(C(=O)OC)c1	none
CCOc1ccccc1NC(=O)C(=O)NCc1ccccc1OC	none
COc1cc2c(cc1NCc1ccc3c(c1)OCO3)oc1ccccc12	none
CN(C)c1ccc(C=Nc2nonc2N)cc1	none
CN(C)c1ccc(/C=C2\N=C(c3cc4ccccc4oc3=O)OC2=O)cc1	none
COc1ccc(C2CC(=O)C3=C(C2)Nc2ccccc2NC3c2cc(OC)ccc2OC)cc1 (stereo not drawn)	none
Cc1ccc(C2(c3ccc(C)cc3)CC2C(=O)Nc2ccccc2)cc1 (stereo not drawn)	none
COc1ccc(C(=O)N2CCN(Cc3cc(OC)c(O)c(OC)c3)CC2)cc1	none
COc1cc(NC(=O)c2cccc(Cl)c2)c(OC)cc1Cl	none
CC1(C)Cc2c(sc(/N=C/N3CCCCCC3)c2C#N)C(C)(C)N1	none
O=C(NC(=S)Nc1ccc(F)cc1)c1cc2ccccc2oc1=O	none
Cc1ccc(C2(c3ccc(C)cc3)CC2C(=O)Nc2ccncc2)cc1 (stereo not drawn)	none
Cc1cc(=O)n2c([nH]c3ccccc32)c1C(=O)O	none
CCCC(=O)NNC(=O)c1ccccc1C	ER stress surv 65
CC(=O)NNc1nc2c(c(=O)[nH]c(=O)n2C)n1CCc1ccccc1	none
C/C(=N\Nc1ncc(Br)cn1)c1cccc([N+](=O)[O-])c1	none
CC(C)(C)C1CCc2c(sc(NC(=O)c3ccncc3)c2C(N)=O)C1 (stereo not drawn)	none
CCn1c2ccccc2c2cc(C3C(C(=O)OCC4CCCO4)=C(C)NC4=C3C(=O)CCC4)ccc21 (stereo not drawn)	ER stress surv 96.3
CCCOC(=O)C1=C(C)NC2(O)c3ccccc3C(=O)C12O (stereo not drawn)	none
O=C(Nc1c[nH]c(=O)[nH]c1=O)c1ccc([N+](=O)[O-])cc1	none
COc1ccc(N2C(=O)CC(N3CCN(C(c4ccccc4)c4ccc(Cl)cc4)CC3)C2=O)cc1 (stereo not drawn)	ER stress surv 110.1
CCCCOc1ccccc1C1Nc2ccccc2NC2=C1C(=O)CC(c1ccccc1)C2 (stereo not drawn)	ER stress surv 53
COc1ccc(CN2CCN(C(=O)c3ccc([N+](=O)[O-])cc3)CC2)cc1OCc1ccccc1	ER stress surv 72
COc1ccc(/C=C(/c2ccccc2)c2nc3ccccc3[nH]2)cc1	ER stress surv 51.1
CCOc1ccccc1C1Nc2ccccc2NC2=C1C(=O)CC(c1ccc(OC)cc1)C2 (stereo not drawn)	none
CC1=C(C(=O)OCC2CCCO2)C(c2ccc(F)cc2)C2=C(CCCC2=O)N1 (stereo not drawn)	none
O=C(NCCc1ccccc1Cl)C1CC(=O)N(c2ccccc2)C1 (stereo not drawn)	none
O=C(c1ccc([N+](=O)[O-])cc1)N1CCN(Cc2ccccn2)CC1	none
CCN1C(=O)c2cccc3c(NC(=O)c4ccc(S(=O)(=O)N5CCCCCC5)cc4)ccc1c23	ER stress surv 96
